This note sets out measurements from PubChem BioAssay AID1220 (Sanford-Burnham Center for Chemical Genomics, 2008).

Usually inhibition stands for the drop in the measured response relative to a control, in per cent.

Several values for one entry are separate records, joined by “and”; a condition that tells them apart may be missing. Equal values may be shown once. Among all 190,000 compounds or so, about 1,300 (0.68%) were called active. This is one part of a sample in which actives are shown more often than they occur. No stated cut-off is given here; in the data, active means inhibition above about 50%; inactive means the rest. Some structures have more than one record in an assay (separate samples or runs), and their calls can disagree.

Mannose-6-phosphate isomerase (Homo sapiens), sequence (P34949 whole entry, looked up): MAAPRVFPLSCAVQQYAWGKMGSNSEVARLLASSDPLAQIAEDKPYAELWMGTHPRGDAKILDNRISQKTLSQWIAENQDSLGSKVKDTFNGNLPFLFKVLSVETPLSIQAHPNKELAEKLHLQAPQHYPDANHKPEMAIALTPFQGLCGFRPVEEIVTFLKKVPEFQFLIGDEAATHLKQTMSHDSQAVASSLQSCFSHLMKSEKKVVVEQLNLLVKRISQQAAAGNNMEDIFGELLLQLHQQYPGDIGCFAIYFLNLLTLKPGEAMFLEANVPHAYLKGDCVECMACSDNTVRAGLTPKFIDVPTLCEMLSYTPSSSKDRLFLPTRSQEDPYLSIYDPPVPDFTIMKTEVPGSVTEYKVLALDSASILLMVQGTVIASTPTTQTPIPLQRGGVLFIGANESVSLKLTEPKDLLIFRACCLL

This assay has as its target Mannose-6-phosphate isomerase (Homo sapiens) (UniProt P34949). Briefly: human PMI inhibitors, high substrate, primary screen, biochemical, fluorescence intensity, high mannose 6-phosphate (AID 1220). To be noted: recombinant PMI enzyme, coupled fluorescence intensity; at 20 µM; stronger effect = higher value.
`O=C(CN(c1ccc(Br)cc1)S(=O)(=O)c1ccc(Cl)c([N+](=O)[O-])c1)NCCc1ccccc1`: the inhibition was -3.9% (inactive).
In the case of `COc1ccc(O)c(/C=N/NC(=O)c2ccc(CSc3nc(C)cc(C)n3)cc2)c1`, the inhibition was -12.2% (inactive).
As to `CCCCc1cc2c(c(NC(=O)CC)n1)c(=O)oc1ccccc12`, the inhibition is -0.5% (inactive).
For the compound `CCN1CCc2c(C#N)c(NCc3ccccc3)nc(N(CC)CC)c2C1`, the inhibition is 0.8% (inactive).
Take `N#CC(=C=[N-])c1nc2ccccc2nc1-[n+]1ccccc1`: the inhibition is 1.9% (inactive).
Regarding `COc1ccc2c(c1)CCC1C2=NN(/C(C)=C\C(C)=O)C1c1ccc(F)cc1` (configuration not stated), the inhibition is 54.4% (active).
As for `CC1Cc2cc(/C(O)=C3/C(=O)C(=O)N(CCCn4ccnc4)C3c3cccnc3)ccc2O1` (configuration not stated), the inhibition was 3.7% (inactive).
Under `CCOC(=O)C1CCN(C(=O)Nc2ccc3nccnc3c2)CC1` stands 49.9% (inactive); under `Cc1ccc(-c2cc(C(=O)O)n(-c3ccc(S(N)(=O)=O)cc3)n2)cc1`, -17.2% (inactive); under `COCCN=C1NN=C(c2cc(C)n(CC3CCCO3)c2C)CS1` (configuration not stated), 54.9% (active).
`COC(=O)CN1C(=O)S/C(=C/c2ccc(N3CCCCC3)o2)C1=O`: the inhibition is 46% (inactive).
As to `COCCCn1c(=N)c(C(=O)NCC2CCCO2)cc2c(=O)n3cccc(C)c3nc21` (configuration not stated), the inhibition is 53.6% (active).
For `CC1CCC2C(=O)N(c3ccc(C(=O)Oc4cccc5cccnc45)cc3)C(=O)C2C1` (configuration not stated), the inhibition is 48.7% (inactive).
Consider `CC(=O)c1c(C)[nH]c(C(=O)N2CCc3ccccc3C2)c1C`, for which the inhibition was 12.7% (inactive).
On to `O=C(CCN1C(=O)C2C3C=CC(C3)C2C1=O)Nc1ccccc1` (configuration not stated), for which the inhibition was -8.2% (inactive).
Take `Cc1ccc(C2C3CN(C(C)C)CC=C3C(C#N)=C(N)C2(C#N)C#N)cc1` (configuration not stated): the inhibition is 24.4% (inactive).
With `CC(=O)N1CCN(C2=Nc3cccc4cccc2c34)CC1`, the inhibition is 52.4% (active).
For `COc1cc(C2C(C#N)=C(N)OC3=C2C(=O)CC(C)(C)C3)c([N+](=O)[O-])cc1OC` (configuration not stated), the inhibition was 49.6% (inactive).
For the compound `Cc1ccc(NS(=O)(=O)c2cc([N+](=O)[O-])ccc2NNC(=S)Nc2cc(C)ccc2C)c(C)c1`, the inhibition is 9.1% (inactive).
As to `Cc1cc(NC(=O)CCCC(=O)NCc2cccs2)no1`, the inhibition was 3.8% (inactive).
Under `CCOC(=O)c1sc(NC(=S)NC(=O)c2ccccc2Cl)c(C(=O)OCC)c1C` stands 5.4% (inactive).
In the case of `COc1ccc(C)cc1NC(=O)CN(C)S(=O)(=O)c1cccs1`, the inhibition was 1.9% (inactive).
For the compound `O=S(=O)(Nc1cc(Sc2cccc3cccnc23)c(O)c2ccccc12)c1ccccc1`, the inhibition is 63.7% (active).
`COc1cc(C(=O)O/N=C2/C=CC(=O)C(C)=C2C)cc(OC)c1OC`: the inhibition was 66% (active).
As to `CCCCC(=Nc1ccc(N)cc1)C1=C(O)C(C(=O)OC)C(C)(C)CC1=O` (configuration not stated), the inhibition was 15.5% (inactive).
Regarding `O=C1/C(=C/c2ccco2)CCc2ccccc21`, the inhibition is 56.9% (active).
`OCCCNC(=S)Nc1ccc2nc(-c3ccccn3)c(-c3ccccn3)nc2c1`: the inhibition was 14.4% (inactive).
In the case of `O=C(OCc1cccnc1)C1=Cc2ccccc2OC1`, the inhibition was -1.4% (inactive).
Consider `Cc1cc(S(=O)(=O)N(Cc2ccc(C(C)C)cc2)CC2CCCO2)ccc1-n1cnnn1` (configuration not stated), for which the inhibition is -1% (inactive).
Under `Cc1cccc(C)c1OCC(=O)N/N=C/c1cc2c(cc1[N+](=O)[O-])OCO2` stands -72.5% (inactive); under `COc1ccc(C(=O)NCc2ccc(Cl)c(Cl)c2)cc1OC`, -0.1% (inactive); under `c1ccc2[nH]c(-c3ccnc4ccccc34)nc2c1`, 51.2% (active) and -1.5% (inactive).
On to `COCCn1c(N)c(C(=O)Nc2sc3c(c2C(=O)OC)CCCC3)c2nc3ccccc3nc21`, for which the inhibition was 11.1% (inactive).
Consider `COC(=O)c1ccc(CSc2ccc3nnc(-c4cccnc4)n3n2)o1`, for which the inhibition was 0.3% (inactive).
Turning to `O=S(=O)(Cc1ccccc1Cl)N1CCCCC1`, the inhibition is -3.8% (inactive).
Consider `O=[N+]([O-])c1cc(Cl)c(O)c2ncccc12`, for which the inhibition was 32.5% (inactive).
Regarding `Oc1ccc(/C=N/Nc2nc(N3CCCCCC3)nc(N3CCCCCC3)n2)c(O)c1`, the inhibition is 19.9% (inactive).
For `S=C(Nc1ccc2cn[nH]c2c1)Nc1ccccc1Cl`, the inhibition was 42.1% (inactive).
For `O=C(NCCN1CCCCC1)c1cc(OCC(F)(F)F)ccc1OCC(F)(F)F`, the inhibition is 7.9% (inactive).
Under `O=C(c1ccco1)c1coc2c1cc(O)c1ccccc12` stands 51.1% (active); under `O=C(C1=C[C@@H](c2coc3ccccc3c2=O)C[C@@H](OCc2ccc(CO)cc2)O1)N1CCOCC1`, -6.8% (inactive).
Consider `CCCC(=O)NC(c1ccco1)c1c(O)ccc2ccccc12` (configuration not stated), for which the inhibition is 33.6% (inactive).
Under `Cc1ccc(N2C(=O)/C(=C\c3ccco3)SC2=S)cc1` stands 39.7% (inactive).
For `COc1cccc(CNc2ccc(F)c(Cl)c2)c1OC`, the inhibition was -11% (inactive).
`COc1ccc(Cl)cc1CSc1n[nH]c(C)n1`: the inhibition is 8.9% (inactive).
With `CN1CCN(C(=O)C2=C[C@@H](c3ccc(C(F)(F)F)cc3)C[C@@H](OCCCCO)O2)CC1`, the inhibition is 1.4% (inactive).
Under `C=CCOc1c(Br)cc(CNc2ccc(NC(=O)C(C)C)c(OC)c2)cc1OCC` stands 57.7% (active); under `Cc1cc(N2CCCC2)nc2ccc(NC(=S)NCCCOC(C)C)cc12`, -3.8% (inactive).
Under `O=C(CN1CCC(C(O)(c2ccccc2)c2ccccc2)CC1)Nc1ccccc1` stands -1.7% (inactive); under `Cc1c(NC(=O)C2CCCCN2S(=O)(=O)c2ccc(Cl)cc2)c(=O)n(-c2ccccc2)n1C` (configuration not stated), 4.8% (inactive); under `COc1ccccc1NC(=O)c1ccc(-c2ccc(Br)cc2)o1`, 7.4% (inactive).
Consider `CC1(C)CC(=O)/C(=C(\O)c2ccccc2)C(=NCCc2ccccc2)C1`, for which the inhibition was -2.6% (inactive).
As for `CCN(CC)CCOC(=O)c1ccc(NC(=O)CNC(=O)C2CCCCC2)cc1`, the inhibition was -12.4% (inactive).
As to `Cc1c(C(=O)NCC2CCCO2)oc2ccc3c(c12)C(=O)CC(C)(C)O3` (configuration not stated), the inhibition is 7.4% (inactive).
On to `CCNC1=C(Cl)C(=O)c2ccccc2C1=O`, for which the inhibition was 15.6% (inactive).
Consider `COCCn1c(SCc2cccnc2)nnc1-c1ccco1`, for which the inhibition is -18.7% (inactive).
As to `O=C(NNC(=O)C1CC1c1ccccc1)c1ccccc1F` (configuration not stated), the inhibition is -2.1% (inactive).
For `O=C(O)C1CC=CCC1C(=O)NCCc1csc(-c2ccccc2)n1` (configuration not stated), the inhibition is -17.1% (inactive).
With `CC(C)c1onc(C(=O)NCc2cccs2)c1[N+](=O)[O-]`, the inhibition is -6.7% (inactive).
Under `CCCCc1nnc(NC(=O)CSc2nc(N)cc(=O)[nH]2)s1` stands 51.1% (active); under `COc1nccc(Nc2ccccc2)c1C#N`, -7.6% (inactive); under `Cc1cccc(C=Nc2ccc3c(c2)oc2ccccc23)c1O`, 30.1% (inactive).
As to `O=C(O)C1=C[C@@H](c2csc3ccccc23)C[C@@H](OCCCCO)O1`, the inhibition is 1.5% (inactive).
In the case of `O=C(N/N=C/C=C\c1ccccc1[N+](=O)[O-])c1ccccn1`, the inhibition is 13.1% (inactive).
In the case of `Fc1ccccc1NC(=S)Nc1cccc2cnccc12`, the inhibition was 9.4% (inactive).
Under `COc1ccc(CCN2C(=O)C3C4C=CC(C4)C3C2=O)cc1OC` (configuration not stated) stands 14% (inactive).
Turning to `COc1cc(NCCCCCCCN)c2ncccc2c1`, the inhibition is 50.3% (active).
Regarding `CSCCNC(=O)c1ccc(OC2CCN(CCc3ccccc3)CC2)cc1`, the inhibition is -9.3% (inactive).
On to `Cc1c(Cl)c([N+](=O)[O-])nn1CCCC(=O)N1CCN(c2ccccc2)CC1`, for which the inhibition is -19.1% (inactive).
As to `CCCN1C(=O)/C(=C\C=C2\N(CC)c3ccccc3C2(C)C)SC1=S`, the inhibition is 18.5% (inactive).
Under `CC(=O)N1c2ccccc2C(C)(C)C2CCC(C)CC21` (configuration not stated) stands -3.5% (inactive); under `CN(C)C(=S)SCC(=O)NCc1ccc(F)cc1`, 10.8% (inactive).
Take `COc1cc(NC(=O)C2=C(N3CCOCC3)/C(=C/c3ccc(Cl)cc3)CC2)cc(OC)c1OC`: the inhibition is 23.9% (inactive).
With `N=C1S/C(=C\c2ccccc2F)C(=O)N1c1ccc(F)cc1`, the inhibition was 3.1% (inactive).
With `CCn1cnc2cc(NCc3nc4ccccc4n3Cc3ccccc3)ccc21`, the inhibition is 50.6% (active).
Under `CC(C)(C)NC(=O)C(c1ccncc1)N(C(=O)Cn1nnc(-c2ccc(F)cc2)n1)c1ccccc1F` (configuration not stated) stands 1.9% (inactive); under `CN(C)C(=O)c1ccc2c(c1)n(C)c(=O)n2C`, -6.4% (inactive); under `O=C(N/N=C/c1ccco1)C1CC1c1ccccc1` (configuration not stated), 0.2% (inactive).
Under `CCc1ccc(-n2c(Cc3ccccc3)n[nH]c2=S)cc1` stands 10.9% (inactive).
Under `CN1C(=O)c2cccc3c(Cl)ccc(c23)C1=O` stands -5.2% (inactive); under `Cc1c(/C=N\NC(=O)c2csc3ccccc23)cnn1C`, 2.4% (inactive).
As for `O=C(O)Cc1ccc(N=Cc2c(O)ccc3ccccc23)cc1`, the inhibition was 58.7% (active).
For `CCN(CC)C(=S)SSC(=S)N(CC)CC`, the inhibition is 0.3% (inactive).
As to `CCN1C(=O)C(CC(=O)Nc2ccccc2)S/C1=N\c1ccccn1` (configuration not stated), the inhibition is -2.2% (inactive).
Take `CCN1CCCc2cc(CN(CCN3CCOCC3)C(=S)Nc3ccc(OC)c(OC)c3)ccc21`: the inhibition is 22.3% (inactive).
For `Cc1cc(NC(=O)c2ccco2)ncc1NC(=O)CCc1ccccc1`, the inhibition was 34.9% (inactive).
With `CC1=CC(=O)C(C(C)C)=C/C1=N\OC(=O)c1cccc2nc(C)oc12`, the inhibition is 9.2% (inactive).
With `CC(C)(C)NC(=O)NC(=O)CN1CCN(c2ccc(O)cc2)CC1`, the inhibition was 62.6% (active).
Under `CC1=C(C)/C(=N\OS(=O)(=O)c2ccccc2)C=CC1=O` stands 49% (inactive).
`CN1CCN(/C=C2\SC(=S)NC2=O)CC1`: the inhibition was -4.7% (inactive).
As to `COc1ccc(OC)c(N=C2C(=O)Nc3ccccc32)c1`, the inhibition was 5.1% (inactive).
Take `O=C(C1=C[C@H](c2csc3ccccc23)C[C@H](OCCCCO)O1)N1CCOCC1`: the inhibition was 9.5% (inactive).
